Source: the supplement of paper PMC3334620
In all, about 33,000 sequences were measured (“E-score (-0.5 to 0.5)”: median about -0.043, highest 2% from about 0.37 on). The sample holds the highest values, similar sequences and a random draw of the others, so the mix is not that of the screen.

biological target: T1, Upc2 (UniProt Q12151); experiment: PBM E-score (8-mer binding enrichment) (E-score (-0.5 to 0.5)); higher = stronger / more preferred TF binding; conditions: protein concentration: 200 nM; construct: GST-full length
T1 sequence: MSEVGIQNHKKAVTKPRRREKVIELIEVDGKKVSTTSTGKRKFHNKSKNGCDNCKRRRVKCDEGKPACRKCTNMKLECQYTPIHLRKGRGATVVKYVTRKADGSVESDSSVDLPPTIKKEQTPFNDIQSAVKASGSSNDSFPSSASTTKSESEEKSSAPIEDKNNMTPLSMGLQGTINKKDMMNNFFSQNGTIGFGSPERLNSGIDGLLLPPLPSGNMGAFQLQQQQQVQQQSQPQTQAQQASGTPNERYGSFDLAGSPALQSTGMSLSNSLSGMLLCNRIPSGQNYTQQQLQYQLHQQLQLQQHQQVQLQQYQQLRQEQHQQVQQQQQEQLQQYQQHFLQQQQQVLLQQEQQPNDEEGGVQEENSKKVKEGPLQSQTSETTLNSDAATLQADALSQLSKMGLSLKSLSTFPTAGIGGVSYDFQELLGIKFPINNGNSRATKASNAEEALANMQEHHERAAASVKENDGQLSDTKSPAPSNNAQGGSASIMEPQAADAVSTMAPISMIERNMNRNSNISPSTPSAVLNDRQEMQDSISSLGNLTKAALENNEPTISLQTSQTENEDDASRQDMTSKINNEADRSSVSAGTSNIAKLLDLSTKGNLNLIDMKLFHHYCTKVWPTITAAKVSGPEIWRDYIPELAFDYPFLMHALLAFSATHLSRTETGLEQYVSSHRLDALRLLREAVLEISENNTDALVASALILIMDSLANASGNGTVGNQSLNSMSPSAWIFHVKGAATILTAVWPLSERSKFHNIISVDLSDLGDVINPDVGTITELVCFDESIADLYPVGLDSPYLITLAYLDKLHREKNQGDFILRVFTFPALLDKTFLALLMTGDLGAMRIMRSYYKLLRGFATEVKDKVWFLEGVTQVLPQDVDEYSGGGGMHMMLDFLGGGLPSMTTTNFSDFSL
Method in brief: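 Using PURExpress in vitro transcription/translation, GST-tagged yeast transcription factors were made in full-length or DNA-binding-domain form. These were applied at about 100-200 nM to double-stranded universal all-10-mer Agilent arrays, and bound protein was detected with fluorescent anti-GST. Scans were normalised with masliner before the Universal PBM Analysis Suite assigned E-scores to ungapped eight-base words pooled with their reverse complements.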

**Q.** How did the “PBM E-score” value turn out when GACGACAA was run?
**A.** 0.0707

**Q.** With ACAAGCCT as the sequence, how does the “PBM E-score” value read?
**A.** -0.166

**Q.** Which “PBM E-score” value does the source give for AGAAACGA here?
**A.** 0.4

**Q.** CTATAGCA was tested. Which “PBM E-score” value did it give?
**A.** -0.0859

**Q.** With TACGACGA as the sequence, how does the “PBM E-score” value read?
**A.** 0.465

**Q.** For CCTCGATA, which “PBM E-score” value is on record?
**A.** -0.0083

**Q.** Which “PBM E-score” value does the source give for AAACGGAT here?
**A.** 0.37

**Q.** How did the “PBM E-score” value turn out when CACGTACG was run?
**A.** 0.346

**Q.** Which “PBM E-score” value does the source give for CGTCGATC here?
**A.** -0.0198

**Q.** How did the “PBM E-score” value turn out when GGTACACA was run?
**A.** -0.235

**Q.** Which “PBM E-score” value does the source give for ATAGTACA here?
**A.** 0.149

**Q.** With CACGAGAG as the sequence, how does the “PBM E-score” value read?
**A.** 0.0635

**Q.** Which “PBM E-score” value does the source give for GAGCAGCA here?
**A.** -0.098

**Q.** CCGTTCCG was tested. Which “PBM E-score” value did it give?
**A.** 0.323

**Q.** With CCTCGGAC as the sequence, how does the “PBM E-score” value read?
**A.** 0.199

**Q.** For ATGTCGTA, which “PBM E-score” value is on record?
**A.** 0.45

**Q.** With GGGACGAC as the sequence, how does the “PBM E-score” value read?
**A.** -0.244

**Q.** With ATCGTTCC as the sequence, how does the “PBM E-score” value read?
**A.** 0.43

**Q.** Which “PBM E-score” value does the source give for AGTACAGA here?
**A.** -0.0613

**Q.** Which “PBM E-score” value does the source give for ACGAGAAG here?
**A.** 0.277

**Q.** How did the “PBM E-score” value turn out when CAAGCCTA was run?
**A.** -0.0953

**Q.** Which “PBM E-score” value does the source give for TACGAAGA here?
**A.** 0.448

**Q.** How did the “PBM E-score” value turn out when ACAATAAT was run?
**A.** 0.0963

**Q.** Which “PBM E-score” value does the source give for ACAGTCCT here?
**A.** -0.319

**Q.** AGTACACC was tested. Which “PBM E-score” value did it give?
**A.** 0.0771

**Q.** How did the “PBM E-score” value turn out when AGTATAAC was run?
**A.** 0.172

**Q.** ATCGTTCA was tested. Which “PBM E-score” value did it give?
**A.** 0.443

**Q.** For CAGCACGG, which “PBM E-score” value is on record?
**A.** -0.256

**Q.** Which “PBM E-score” value does the source give for GATCGTAA here?
**A.** 0.396

**Q.** Which “PBM E-score” value does the source give for CATACGTA here?
**A.** 0.315

**Q.** CGGAACGC was tested. Which “PBM E-score” value did it give?
**A.** 0.243

**Q.** CTCTCAAG was tested. Which “PBM E-score” value did it give?
**A.** -0.308

**Q.** With GTCGTTAA as the sequence, how does the “PBM E-score” value read?
**A.** 0.465

**Q.** With TACGAATA as the sequence, how does the “PBM E-score” value read?
**A.** 0.415

**Q.** For AAACGAGG, which “PBM E-score” value is on record?
**A.** 0.481

**Q.** With CCGTACGG as the sequence, how does the “PBM E-score” value read?
**A.** 0.374

**Q.** ACACGAGG was tested. Which “PBM E-score” value did it give?
**A.** 0.248

**Q.** Which “PBM E-score” value does the source give for TATCGTAA here?
**A.** 0.384

**Q.** ACGAGGAC was tested. Which “PBM E-score” value did it give?
**A.** 0.384

**Q.** For AGTATGGA, which “PBM E-score” value is on record?
**A.** -0.128

**Q.** For CGAACGAG, which “PBM E-score” value is on record?
**A.** 0.427

**Q.** With ATGCAACG as the sequence, how does the “PBM E-score” value read?
**A.** 0.113

**Q.** Which “PBM E-score” value does the source give for ATACGGGG here?
**A.** 0.411

**Q.** For GACTCTCA, which “PBM E-score” value is on record?
**A.** -0.187

**Q.** Which “PBM E-score” value does the source give for ATCGATGA here?
**A.** -0.0519

**Q.** ACACGACG was tested. Which “PBM E-score” value did it give?
**A.** 0.267

**Q.** How did the “PBM E-score” value turn out when AACTATCA was run?
**A.** 0.134

**Q.** For CGTTGTTA, which “PBM E-score” value is on record?
**A.** 0.0821

**Q.** How did the “PBM E-score” value turn out when GGGAGGAA was run?
**A.** -0.119

**Q.** How did the “PBM E-score” value turn out when AGAGCGTA was run?
**A.** 0.223

**Q.** For GCCGTTAA, which “PBM E-score” value is on record?
**A.** 0.292

**Q.** With CTACGGAG as the sequence, how does the “PBM E-score” value read?
**A.** -0.138

**Q.** GACGATAA was tested. Which “PBM E-score” value did it give?
**A.** 0.111

**Q.** For CATGGGGC, which “PBM E-score” value is on record?
**A.** -0.34

**Q.** AACGATCC was tested. Which “PBM E-score” value did it give?
**A.** 0.345

**Q.** Which “PBM E-score” value does the source give for CGGCCGTA here?
**A.** 0.378

**Q.** For GACGACCA, which “PBM E-score” value is on record?
**A.** 0.071

**Q.** For AGTATATA, which “PBM E-score” value is on record?
**A.** 0.282

**Q.** How did the “PBM E-score” value turn out when CCAAGGAC was run?
**A.** -0.247

**Q.** How did the “PBM E-score” value turn out when GACGAGGC was run?
**A.** 0.0687

**Q.** With CAATCGTG as the sequence, how does the “PBM E-score” value read?
**A.** -0.153

**Q.** With CGTGCATA as the sequence, how does the “PBM E-score” value read?
**A.** -0.0557

**Q.** With ACCGAAAG as the sequence, how does the “PBM E-score” value read?
**A.** 0.108

**Q.** AGGATGGG was tested. Which “PBM E-score” value did it give?
**A.** 0.00396

**Q.** With AGAGGCAC as the sequence, how does the “PBM E-score” value read?
**A.** -0.00593

**Q.** How did the “PBM E-score” value turn out when AGCTATGG was run?
**A.** -0.158

**Q.** CCTATGAG was tested. Which “PBM E-score” value did it give?
**A.** -0.28

**Q.** Which “PBM E-score” value does the source give for CTATACCC here?
**A.** 0.0307

**Q.** ACACGAAT was tested. Which “PBM E-score” value did it give?
**A.** 0.258

**Q.** For AATTAACG, which “PBM E-score” value is on record?
**A.** 0.272

**Q.** For ATTAACGC, which “PBM E-score” value is on record?
**A.** 0.143

**Q.** CCCGTACC was tested. Which “PBM E-score” value did it give?
**A.** 0.383

**Q.** AGACGAGG was tested. Which “PBM E-score” value did it give?
**A.** 0.215

**Q.** CGGGTACA was tested. Which “PBM E-score” value did it give?
**A.** 0.114

**Q.** For ACTAGATG, which “PBM E-score” value is on record?
**A.** -0.122

**Q.** How did the “PBM E-score” value turn out when AGTTTCAT was run?
**A.** 0.0688

**Q.** Which “PBM E-score” value does the source give for GAAATATA here?
**A.** 0.127

**Q.** Which “PBM E-score” value does the source give for TCGTAAAA here?
**A.** 0.481

**Q.** For ATATAAAC, which “PBM E-score” value is on record?
**A.** 0.187

**Q.** How did the “PBM E-score” value turn out when TAACGAAA was run?
**A.** 0.334

**Q.** Which “PBM E-score” value does the source give for ACACCAGC here?
**A.** -0.111

**Q.** ATTTAGAA was tested. Which “PBM E-score” value did it give?
**A.** -0.14

**Q.** With ACGTTTTA as the sequence, how does the “PBM E-score” value read?
**A.** 0.188

**Q.** Which “PBM E-score” value does the source give for CGCACTAC here?
**A.** -0.0438

**Q.** Which “PBM E-score” value does the source give for CACGTAAA here?
**A.** 0.253

**Q.** With AGTTTACA as the sequence, how does the “PBM E-score” value read?
**A.** -0.0264

**Q.** Which “PBM E-score” value does the source give for AGAACGTG here?
**A.** -0.00321

**Q.** With AACCTAAC as the sequence, how does the “PBM E-score” value read?
**A.** -0.0536

**Q.** AGGACTTG was tested. Which “PBM E-score” value did it give?
**A.** -0.287

**Q.** How did the “PBM E-score” value turn out when CACGTACC was run?
**A.** 0.188

**Q.** How did the “PBM E-score” value turn out when CTACCATC was run?
**A.** 0.00378

**Q.** For ACTTTATA, which “PBM E-score” value is on record?
**A.** 0.127

**Q.** With ACTGACTC as the sequence, how does the “PBM E-score” value read?
**A.** -0.192

**Q.** AGTCTTTA was tested. Which “PBM E-score” value did it give?
**A.** -0.0445

**Q.** AACGTTGA was tested. Which “PBM E-score” value did it give?
**A.** 0.0964

**Q.** Which “PBM E-score” value does the source give for ACGAACGC here?
**A.** 0.323

**Q.** How did the “PBM E-score” value turn out when AACCGAAT was run?
**A.** 0.277

**Q.** How did the “PBM E-score” value turn out when GGCGTACA was run?
**A.** 0.269

**Q.** For TCGCACGA, which “PBM E-score” value is on record?
**A.** 0.0732

**Q.** Which “PBM E-score” value does the source give for ACAAGGTA here?
**A.** 0.104

**Q.** CATACGAC was tested. Which “PBM E-score” value did it give?
**A.** 0.466

**Q.** How did the “PBM E-score” value turn out when CGTATCAA was run?
**A.** 0.37

**Q.** TAGAATGA was tested. Which “PBM E-score” value did it give?
**A.** -0.263

**Q.** GCTACGAA was tested. Which “PBM E-score” value did it give?
**A.** 0.395

**Q.** How did the “PBM E-score” value turn out when CTACGACA was run?
**A.** 0.311

**Q.** Which “PBM E-score” value does the source give for CTGAACTA here?
**A.** -0.104

**Q.** With CGTTCGAA as the sequence, how does the “PBM E-score” value read?
**A.** 0.221

**Q.** How did the “PBM E-score” value turn out when CAATCGTC was run?
**A.** -0.144

**Q.** Which “PBM E-score” value does the source give for AAGAGTCA here?
**A.** -0.11
